In the library only some 7.4% were active in any assay of this set; here they are far more common.
ELG1 genotoxic: genotoxicity induction in ELG1-luciferase HEK293T cells. Potency, µM (highest dose often 46 µM), for inactives: at the top dose activity change, positive = activation, most hits filed as activators. actives 1.3% (n = 330,000). HEK293T ELG1-luciferase reporter, luminescence, 16 h; also: % of control where 0% means no effect; nearly all actives have a fitted effect of over 60% in size
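Genotoxic stress is detected as increased luminescence from luciferase-tagged ELG1 in HEK293T cells, measured with ONE-Glo after a 16 hr treatment at 37 °C.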
Rab9 prom act: Rab9 promoter activation; Potency, µM (doses to about 9.22 µM), inactives show top-dose activation, negative = inhibition, most hits filed as activators; actives 2.8% (n = 320,000); Huh7 Rab9 promoter-luciferase reporter, luminescence, 24 h; also: % of control where 0% means no effect; nearly all actives have a fitted effect of over 60% in size
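Stable Rab9-luc Huh7, 1500 cells/well, 2 h settle; cmpd in DMSO, 24 h, 37 °C/5% CO2; luciferase reagent 10 min RT; luminescence.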
SMN2 splice enh: enhancers of SMN2 splice variant expression; HEK293 SMN2-luciferase splicing reporter, luminescence, 30-36 h; Potency, µM (series often up to 46.1 µM), inactives show top-dose activity change, positive = activation, usual class: activators; actives 2.8% (n = 210,000); AID 1458; also: % of control where 0% means no effect; nearly all actives have a fitted effect of over 55% in size
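HEK293 cells carry an SMN2 […]–luciferase reporter in which exon 7 inclusion puts luciferase in frame. Cells were plated 10-12 h before compound addition, then incubated 30-36 h at 37C. ONE-Glo luminescence was read; sodium butyrate at 4.5 mM final served as control.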
NPC1 promoter act: NPC1 promoter activation. Huh7 NPC1 promoter luciferase reporter, 24 h. Potency, µM (doses to about 9.22 µM), for inactives: top-dose activation, usual class: activators. actives 2.4% (n = 320,000). AID 485313; also: % of control where 0% means no effect; nearly all actives have a fitted effect of over 60% in size
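Huh7 reporter cells (NPC1 promoter driving luciferase) are dosed with compound for 24 h at 37 °C, 5% CO2; luciferase detection reagent is then added and luminescence measured after 10 min at ambient temperature.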
Luc counter: blocks Kinase-Glo luciferase, a counter-screen artifact; actives 0.28% (n = 200,000); Potency, µM (doses to about 38.3 µM), for the others: top-dose activity change, negative = inhibition, hits mostly inhibitors; Kinase-Glo luciferase, ATP luminescence, 8 min; Q27757; also: % is scaled to controls: 0 for no effect and ±100 for the full control effect; nearly all actives have a fitted effect of over 60% in size
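Inhibition of Kinase-Glo luciferase light generation was assessed at 10 uM ATP in pH 7.2 imidazole buffer, with luminescence measured after eight minutes at ambient temperature.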
FLuc counter: inhibits or activates purified firefly luciferase, miR-21 counter-screen; P08659; purified FLuc, Km substrates, luminescence inhibition; Potency, µM (doses to about 57.5 µM), for the others: top-dose activity change, negative = inhibition, most hits filed as inhibitors; actives 6.9% (n = 360,000); AID 588342;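 also: plate controls were vehicle for no effect and reference inhibitor for full effect; nearly all actives have a fitted effect of over 55% in size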
Target sequence (P08659 whole entry, looked up): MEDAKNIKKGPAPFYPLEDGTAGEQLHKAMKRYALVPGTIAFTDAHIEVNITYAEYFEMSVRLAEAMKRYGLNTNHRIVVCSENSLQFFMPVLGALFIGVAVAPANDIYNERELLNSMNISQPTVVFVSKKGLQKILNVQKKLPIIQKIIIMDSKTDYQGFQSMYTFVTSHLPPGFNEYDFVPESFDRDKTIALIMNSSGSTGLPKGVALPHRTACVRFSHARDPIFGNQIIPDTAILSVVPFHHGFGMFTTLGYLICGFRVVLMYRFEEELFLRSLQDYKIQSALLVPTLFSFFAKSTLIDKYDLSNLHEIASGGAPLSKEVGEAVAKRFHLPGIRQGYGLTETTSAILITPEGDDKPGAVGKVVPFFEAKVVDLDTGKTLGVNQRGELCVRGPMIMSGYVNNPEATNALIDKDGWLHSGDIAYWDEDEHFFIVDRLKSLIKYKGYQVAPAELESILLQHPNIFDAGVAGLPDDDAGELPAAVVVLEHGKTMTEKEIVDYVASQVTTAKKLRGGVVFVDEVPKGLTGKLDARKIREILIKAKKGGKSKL
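Purified P. pyralis luciferase (10nM final) with 10uM D-luciferin and 10uM ATP (Km levels) in 50mM Tris acetate pH 7.5, 10mM Mg acetate, 0.01% Tween-20, 0.05% BSA; qHTS 6-point titration, ~60 µM downward; luminescence read.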
The depositor's hits bear a star; ? = inconclusive; / = not tested or not shown; [ ] = another dose, or the depositor's remark. Calls follow the shape of the dose curve; as a rule, active = well fitted curve in the direction sought with a large enough effect; inconclusive = small, poorly fitted or top-dose-only effect, or another doubt; inactive = no such curve, though single readings can be large; an effect the other way counts as inactive or inconclusive. Potency is read from the fitted curve at half-maximal effect.

SMILES | ELG1 genotoxic | Rab9 prom act | SMN2 splice enh | NPC1 promoter act | Luc counter | FLuc counter
CCc1ccc(NC(=S)NCc2ccccc2)cc1 | 11.2% | ? | 11.2µM* | 27.2% | -1.3% | ?
C/C(=N\Nc1cc(N2CCOCC2)ncn1)c1ccccc1 | ? | 2.51µM* | / | 2.51µM* | / | 5.36µM*
Cc1cc2oc(C(=O)NCCc3ccc(S(N)(=O)=O)cc3)c(C)c2cc1C | 13.1% | 1.6% | 8.4% | 0.7% | -1.9% | -4.5%
CCc1c(C(=O)OCc2ccccc2)[nH]c(C)c1C | ? | ? | / | 28.2% | / | 23.9µM*
NC(=O)c1cc2ccccc2o/c1=N/NC(=O)c1cccs1 | -2.4% | 6.3% | 15.2% | 11.8% | -0.3% | -3.4%
O=C(O)c1cc2c(s1)-c1ccccc1CC2 | 1.7% | 7.9% | -13.3%[1.84 µM] | 1.6% | 1.2% | -15.9%
CCOc1ccc(N(CC(=O)NC2CC3CCC2C3)S(=O)(=O)c2ccccc2)cc1 (stereo not drawn) | -6.4% | -3.4% | / | -1.3% | / | 1.7%
Fc1cccc(CSc2nc3ncccc3[nH]2)c1 | -1.1% | ? | 15.8% | 23.7% | -10.1% | ?
CCc1cc(C(=O)Nc2sc(C)c(CC)c2C#N)no1 | / | / | 16.1% | / | / | 15.1µM*
CC1(c2ccccc2)NC(=O)N(CC(=O)NNC(=O)c2cccc(Cl)c2)C1=O (stereo not drawn) | -0.2% | -2.8% | / | -3.2% | / | 2.2%
FC(F)(F)c1ccc2c(c1)[nH]c(=S)n2C1CC1 | -9.1% | -16.5% | -11.2% | -2.6% | -0.7% | -5.0%
Cc1cc(=O)oc2cc(OCCCC[n+]3ccccc3)ccc12 | 3.6% | -2.8% | / | -4.6% | / | -5.1%
CCC(=O)Nc1cc(-c2nc3cc(C)cc(C)c3o2)ccc1C | / | / | 11.4% | / | / | 1.69µM*
Fc1ccc(Nc2c3c(nc4nncn24)CCC3)cc1 | / | / | -23.6% | / | / | -8.3%
Cc1ccc(NC(=O)CCCNC(=O)c2ccc(Cl)cc2)nc1 | ? | 24.9% | / | 16.4% | / | ?
CC1(C)CC(=O)C(C=NCCN2CCN(C3CC(=O)N(c4ccc(Br)cc4)C3=O)CC2)=C(O)C1 (stereo not drawn) | -2.2% | -4.1% | / | -2.3% | 0.8% | 0.2%
NS(=O)(=O)c1cccc(NC(=O)c2cc(=O)c3ccccc3o2)c1 | -0.6% | -1.1% | / | -1.0% | / | -8.8%
C1CCN=C(Nc2nc3c(s2)CCCC3)CC1 | 11.4% | ? | 10µM* | ? | -0.7% | ?
CCN(CC)C(=O)Cn1c(=O)nc(-c2ccccc2F)c2cc(Cl)ccc21 | / | / | / | / | / | -2.5%
CCN(C(=O)Cc1c(C(=O)O)[nH]c2ccccc12)c1ccc(OC)cc1 | -3.2% | -7.5% | 11.1% | -5.5% | 4.4% | -7.1%
O=C(NCCOc1ccc(F)cc1)C1CCC(=O)N(CC2CCCCC2)C1 (stereo not drawn) | -2.6% | -13.6% | / | 0.1% | / | 0.9%
O=C(COC(=O)c1ccco1)Nc1ccc2c(c1)OCCO2 | 1.0% | 0.6% | -1.2% | -3.0% | -9.8% | 2.39µM*
Cc1ccc(NC(=O)C2CCN(c3nc4ccccc4nc3C(F)(F)F)CC2)cc1C | / | / | / | / | / | -9.8%
Cc1cccc(NC(=O)c2cnn(-c3ccccc3)c2C)c1C | ? | 3.98µM* | / | 2.82µM* | / | ?
CSc1ccccc1OCc1cc(C(=O)NCCCc2ccccc2)no1 | -4.5% | -0.5% | / | -1.3% | / | 5.7%
SMILES | ELG1 genotoxic | Rab9 prom act | SMN2 splice enh | NPC1 promoter act | Luc counter | FLuc counter
COCCn1c(C)c(C)c(S(=O)(=O)c2ccccc2)c1N | -2.7% | 0.7% | / | 0.0% | / | 0.4%
COc1ccc([C@H]2CC(=O)C=C(c3cccc4c3Oc3ccccc3S4)C2)cc1 | -1.9% | -1.7% | / | -4.5% | / | 0.5%
COc1ccc(-n2nc(C(=O)Nc3ccc(Cl)cn3)c3c4ccccc4n(C)c3c2=O)cc1Cl | / | / | -3.9% | / | / | 3.6%
O=C(Nc1ccc([N+](=O)[O-])cc1)C(=O)Nc1cccc(C(=O)O)c1 | ? | ? | / | ? | / | 0.019µM*
CCn1c(=O)c(C(=O)Nc2ccc(C(C)=O)cc2)nc2ccccc21 | / | / | 27.7% | / | / | 15.1µM*
COc1ccccc1/C=C/C(=O)Nc1cccc(C(C)=O)c1 | 1.5% | 27.4% | 12.9% | 20.4% | 0.5% | 10.7µM*
O=C(N/C=C/c1ccccc1)c1ccccc1 | ? | 1.26µM* | / | 1.12µM* | / | 2.13µM*
CCCCCCCNC(=O)C1(CC2CC(c3ccc(Cl)cc3)=NO2)CCN(C(=O)OC(C)(C)C)CC1 (stereo not drawn) | -4.3% | 2.7% | / | -2.8% | / | 1.5%
Cc1cc(C)n(-c2nc3ccccc3nc2Nc2ccc(Cl)cc2Cl)n1 | / | / | 0.5% | / | / | -5.7%
O=C(OCCc1cc2ccccc2c(=O)o1)c1ccco1 | 3.4% | -4.2% | / | 0.8% | / | 5.36µM*
c1ccc(-c2cc(-c3ccccc3)on2)cc1 | 5.8µM* | 1.41µM* | / | 1.41µM* | / | 0.757µM*
COc1cccc(C(=O)OCC(=O)c2c[nH]c3ccccc23)c1O | ? | 17.0% | 24.8% | 12.7% | -2.8% | 19µM*
COc1ccc2oc(C(=O)OCC(=O)N3C(C)CCCC3C)c(C)c2c1 (stereo not drawn) | 3.5% | 1.5% | / | -1.1% | / | ?
CC(CC(=O)O)(CC(=O)O)c1ccccc1 | / | / | -6.1%[9.22 µM] | / | -1.6%[7.66 µM] | /
O=C(N/C(=C\c1cn(-c2ccccc2)nc1-c1ccccc1)C(=O)N1CCOCC1)c1ccccc1 | 0.4% | -1.4% | 1.8% | -0.9% | -0.8% | 3.3%
CCOc1ccc(CNc2cc(C)nc3nc(-c4cccc(C)c4)nn23)cc1OC | / | / | / | / | / | 5.36µM*
O=C(Nc1ccc(-c2cn3c(n2)SCC3)cc1)c1ccc2ccccc2n1 | -11.8% | 8.4% | 19.4% | 20.7% | -0.1% | 19µM*
Cn1cc(Br)c(C(=O)Nc2sc3c(c2C(N)=O)CCC3)n1 | 12.1% | 17.7% | 40.7% | 22.4% | -6.9% | 10.7µM*
Cn1cccc1C(=O)C(=O)Nc1cc(Cl)cc(Cl)c1 | 24.7% | ? | -4.4% | ? | 11.2µM* | ?
O=C(COC(=O)c1ccc(Cl)nc1)c1ccc2c(c1)OCCO2 | ? | 1.58µM* | -2.8% | 3.98µM* | 0.0% | 0.757µM*
CCc1ccc(N=C2N=C(N)c3ccccc32)cc1 | ? | 28.8% | ? | -2.8% | 10.7% | 2.69µM*

Assay outcomes deposited in PubChem BioAssay by National Center for Advancing Translational Sciences (NCATS).
